# Laboratory results taken from PubChem BioAssay (NCATS).
# Values joined by “and” are separate entries in the source; they are usually repeats but may differ in a detail not shown here. Equal values may be shown once. Inconclusive results are not listed. Where a structure was tested more than once in an assay, its records may differ in their call. Active and inactive are the calls of the source. Unless noted, the call rests on the fitted dose curve; in most records, active means well fitted curve in the direction sought with a large enough effect; inconclusive means small, poorly fitted or top-dose-only effect, or another doubt; inactive means no such curve, though single readings can be large; an effect the other way counts as inactive or inconclusive.
# Tests used:
# [1] = Primary qHTS for inhibitors of nuclear receptor binding SET domain protein 2 (NSD2) in an isogenic RCH-ACV NSD2 p.E1099K mutant (9B) (AID 1645876); further: potency means the concentration at half of the fitted maximal effect; nearly all actives have a fitted effect of over 70% in size
# [2] = Primary qHTS for inhibitors of nuclear receptor binding SET domain protein 2 (NSD2) in an RCH-ACV wild type WT cells (2C) (AID 1645877); further: potency means the concentration at half of the fitted maximal effect; nearly all actives have a fitted effect of over 70% in size
# [3] = target: Metallo-beta-lactamase type 2 (Klebsiella pneumoniae) (UniProt C7C422); assay: qHTS to identify inhibitors of the New Delhi Metallo-beta-lactamase (NDM): assay validation screen against the NCATS LOPAC Collection (AID 1794843);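 further: nitrocefin turnover by NDM-1 measured as 485 nm absorbance at plateau; on the % scale 0 is the no-effect control and ±100 the full control effect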
# Metallo-beta-lactamase type 2 (Klebsiella pneumoniae), sequence (C7C422 whole entry, looked up): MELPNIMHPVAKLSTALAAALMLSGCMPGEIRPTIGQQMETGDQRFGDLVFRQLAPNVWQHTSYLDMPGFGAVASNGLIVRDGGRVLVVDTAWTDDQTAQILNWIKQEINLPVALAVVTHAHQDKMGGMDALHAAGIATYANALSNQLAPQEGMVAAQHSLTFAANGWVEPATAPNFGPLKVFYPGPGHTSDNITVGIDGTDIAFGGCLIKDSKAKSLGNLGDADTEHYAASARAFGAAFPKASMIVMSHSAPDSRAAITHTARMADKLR
# Summary of the method: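 Enzyme 2 nM final, 50 mM HEPES pH 7.0, 1 uM ZnSO4, 0.01% Tween20; cpds in DMSO, preincub w/ enzyme; + nitrocefin (50 uM stock); A485 at plateau; no-enzyme column as blank.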
# [4] = NCATS anti-infectives library activity on HEK293 viability as a counter-qHTS vs the C. elegans viability qHTS (AID 1745854);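 further: HEK293 cells exposed to compounds for 24 hr before the viability read; on the % scale 0 is the no-effect control and ±100 the full control effect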
# Summary of the method: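 HEK293 cells (1,500/well) exposed 24 hr at 37C to 1:5 titrations, up to 41.7 uM final; counter-screen to a C. elegans viability qHTS. Viability by CellTiter-Glo luminescence after 10 min at room temperature; digitonin as control.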
# [5] = target: Catechol O-methyltransferase (Homo sapiens) (UniProt P21964); assay: Confirmatory Screen for Target Class Profiling of Small Molecule Inhibitors of Methyltransferases (AID 1745852; calls by dose curve; further: potency means the concentration at half of the fitted maximal effect; on activity change, negative = inhibition: on the % scale 0 is the no-effect control and ±100 the full control effect); settings: MTase-Glo luminescence, SAH detection, recombinant enzyme, stronger effect = lower value; measured here: COMT max response unless noted
# Catechol O-methyltransferase (Homo sapiens), sequence (P21964 whole entry, looked up): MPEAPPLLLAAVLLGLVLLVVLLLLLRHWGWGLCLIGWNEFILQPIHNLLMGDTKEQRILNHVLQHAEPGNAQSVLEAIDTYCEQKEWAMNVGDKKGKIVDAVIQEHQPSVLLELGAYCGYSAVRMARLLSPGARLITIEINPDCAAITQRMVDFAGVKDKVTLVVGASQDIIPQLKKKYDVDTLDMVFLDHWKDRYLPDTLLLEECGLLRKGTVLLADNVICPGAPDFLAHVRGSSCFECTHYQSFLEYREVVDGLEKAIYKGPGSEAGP
# [6] = target: Guanidinoacetate N-methyltransferase (Homo sapiens) (UniProt Q14353); assay: as above; settings: MTase-Glo luminescence, SAH detection, recombinant enzyme; activity change, negative = inhibition: at 57.3 µM (top of the series)
# [7] = target: Nicotinamide N-methyltransferase (Homo sapiens) (UniProt P40261); assay: as above; settings: MTase-Glo luminescence, SAH detection, recombinant enzyme, stronger effect = lower value; measured here: NNMT max response unless noted
# Nicotinamide N-methyltransferase (Homo sapiens), sequence (P40261 whole entry, looked up): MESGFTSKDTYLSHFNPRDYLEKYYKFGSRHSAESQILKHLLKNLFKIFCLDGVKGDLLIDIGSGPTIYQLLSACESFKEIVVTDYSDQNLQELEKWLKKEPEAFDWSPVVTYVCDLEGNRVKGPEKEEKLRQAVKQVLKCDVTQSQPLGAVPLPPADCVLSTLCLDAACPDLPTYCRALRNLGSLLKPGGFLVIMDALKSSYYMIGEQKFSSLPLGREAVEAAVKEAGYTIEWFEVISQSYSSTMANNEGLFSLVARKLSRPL
# [8] = target: Phenylethanolamine N-methyltransferase (Homo sapiens) (UniProt P11086); assay: as above; settings: MTase-Glo luminescence, SAH detection, recombinant enzyme, stronger effect = lower value; measured here: PNMT max response unless noted
# Phenylethanolamine N-methyltransferase (Homo sapiens), sequence (P11086 whole entry, looked up): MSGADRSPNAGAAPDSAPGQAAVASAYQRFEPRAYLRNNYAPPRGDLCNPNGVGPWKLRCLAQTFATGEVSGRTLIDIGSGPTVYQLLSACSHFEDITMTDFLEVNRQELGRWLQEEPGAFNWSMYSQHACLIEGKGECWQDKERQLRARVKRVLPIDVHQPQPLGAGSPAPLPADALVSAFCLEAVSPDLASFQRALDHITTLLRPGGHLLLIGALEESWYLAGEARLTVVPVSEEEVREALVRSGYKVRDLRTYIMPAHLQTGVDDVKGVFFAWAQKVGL
# [9] = target: Rap guanine nucleotide exchange factor 3 (Homo sapiens) (UniProt O95398); assay: Confirmatory qHTS for antagonist of cAMP-regulated guanine nucleotide exchange factor 3 (EPAC1) (AID 1645880);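 further: plate controls were DMSO only for no effect and full effect of the ATA control for full effect; nearly all actives have a fitted effect of over 55% in size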
# Rap guanine nucleotide exchange factor 3 (Homo sapiens), sequence (O95398 whole entry, looked up): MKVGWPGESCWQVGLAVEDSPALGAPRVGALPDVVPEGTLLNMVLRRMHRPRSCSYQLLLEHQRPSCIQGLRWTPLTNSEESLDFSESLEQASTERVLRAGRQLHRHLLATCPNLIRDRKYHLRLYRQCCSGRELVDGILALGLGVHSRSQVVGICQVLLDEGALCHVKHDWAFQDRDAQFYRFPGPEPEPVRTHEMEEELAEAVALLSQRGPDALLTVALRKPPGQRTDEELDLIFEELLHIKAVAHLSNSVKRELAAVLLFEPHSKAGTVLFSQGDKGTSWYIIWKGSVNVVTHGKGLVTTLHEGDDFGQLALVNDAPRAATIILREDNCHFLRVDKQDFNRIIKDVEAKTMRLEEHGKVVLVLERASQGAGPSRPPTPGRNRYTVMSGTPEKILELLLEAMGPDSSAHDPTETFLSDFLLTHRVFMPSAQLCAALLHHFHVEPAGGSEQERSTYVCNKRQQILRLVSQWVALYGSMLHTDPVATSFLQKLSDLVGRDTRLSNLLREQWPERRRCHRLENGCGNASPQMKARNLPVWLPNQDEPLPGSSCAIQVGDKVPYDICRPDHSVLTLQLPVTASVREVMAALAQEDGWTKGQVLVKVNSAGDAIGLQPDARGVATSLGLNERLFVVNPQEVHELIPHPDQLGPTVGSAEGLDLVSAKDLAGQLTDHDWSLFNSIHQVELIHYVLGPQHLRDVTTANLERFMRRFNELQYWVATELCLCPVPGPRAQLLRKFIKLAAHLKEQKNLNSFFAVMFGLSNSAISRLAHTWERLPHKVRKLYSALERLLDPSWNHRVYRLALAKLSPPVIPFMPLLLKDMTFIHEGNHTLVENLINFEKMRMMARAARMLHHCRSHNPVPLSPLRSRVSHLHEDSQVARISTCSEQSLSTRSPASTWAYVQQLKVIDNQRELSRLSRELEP
# Summary of the method: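 Nucleotide exchange uses 100 nM EPAC1, 250 nM RAP1B-BODIPY-GDP and 50 uM GDP, with compounds in a concentration-titration series. After 5 min at room temperature, fluorescence (480 nm ex/540 nm em) is read every 5 min for 30 min. Data are normalized to control ATA and DMSO.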
# [10] = target: Rap guanine nucleotide exchange factor 3 (Homo sapiens) (UniProt O95398); assay: Confirmatory qHTS for agonist of cAMP-regulated guanine nucleotide exchange factor 3 (EPAC1) (AID 1645881);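 further: EPAC1 catalysed release of BODIPY-GDP from Rap1B seen as fluorescence loss; 100% = effect of cAMP agonist control; nearly all actives have a fitted effect of over 75% in size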
# [11] = target: Rap guanine nucleotide exchange factor 4 (Homo sapiens) (UniProt Q8WZA2); assay: Confirmatory qHTS for agonist of cAMP-regulated guanine nucleotide exchange factor 4 (EPAC2) (AID 1645884);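 further: nucleotide exchange releases bodipy-GDP from Rap1 and this lowers its fluorescence; on the % scale 0 is the no-effect control and ±100 the full control effect; nearly all actives have a fitted effect of over 65% in size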
# Rap guanine nucleotide exchange factor 4 (Homo sapiens), sequence (Q8WZA2 whole entry, looked up): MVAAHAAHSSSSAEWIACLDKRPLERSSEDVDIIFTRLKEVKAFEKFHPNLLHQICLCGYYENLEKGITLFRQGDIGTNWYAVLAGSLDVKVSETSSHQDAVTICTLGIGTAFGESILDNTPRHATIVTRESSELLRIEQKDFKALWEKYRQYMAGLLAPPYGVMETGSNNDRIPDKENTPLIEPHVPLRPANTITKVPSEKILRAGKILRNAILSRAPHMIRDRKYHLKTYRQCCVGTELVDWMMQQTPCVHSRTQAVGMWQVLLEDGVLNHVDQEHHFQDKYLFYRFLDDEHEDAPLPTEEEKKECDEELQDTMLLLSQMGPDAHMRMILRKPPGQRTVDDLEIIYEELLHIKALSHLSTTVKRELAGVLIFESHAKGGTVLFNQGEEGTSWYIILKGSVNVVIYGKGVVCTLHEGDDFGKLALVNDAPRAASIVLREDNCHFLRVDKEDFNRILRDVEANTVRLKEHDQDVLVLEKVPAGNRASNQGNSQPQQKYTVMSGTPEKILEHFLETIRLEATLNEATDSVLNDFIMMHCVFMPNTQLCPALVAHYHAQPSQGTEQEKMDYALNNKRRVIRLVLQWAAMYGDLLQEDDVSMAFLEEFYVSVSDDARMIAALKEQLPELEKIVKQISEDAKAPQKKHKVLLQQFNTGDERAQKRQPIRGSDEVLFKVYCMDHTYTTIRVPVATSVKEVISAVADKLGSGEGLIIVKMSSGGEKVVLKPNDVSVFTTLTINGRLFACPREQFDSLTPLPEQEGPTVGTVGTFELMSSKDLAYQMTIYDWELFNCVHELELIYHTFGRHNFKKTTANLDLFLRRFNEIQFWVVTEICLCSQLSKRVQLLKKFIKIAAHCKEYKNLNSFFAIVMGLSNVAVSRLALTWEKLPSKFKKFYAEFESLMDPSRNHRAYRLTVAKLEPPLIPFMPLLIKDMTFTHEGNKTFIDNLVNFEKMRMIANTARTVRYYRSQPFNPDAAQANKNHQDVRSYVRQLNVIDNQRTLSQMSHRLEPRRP
# [12] = target: Rap guanine nucleotide exchange factor 4 (Homo sapiens) (UniProt Q8WZA2); assay: Confirmatory qHTS for antagonist of cAMP-regulated guanine nucleotide exchange factor 4 (EPAC2) (AID 1645885); further: nearly all actives have a fitted effect of over 25% in size; further: potency means the concentration at half of the fitted maximal effect; on activity change, negative = inhibition: on the % scale 0 is the no-effect control and ±100 the full control effect
# [13] = target: Rap guanine nucleotide exchange factor 3 (Homo sapiens) (UniProt O95398); assay: Counterscreen qHTS for antagonist of cAMP-regulated guanine nucleotide exchange factor 3 (EPAC1) (AID 1645888);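 further: fluorescence loss as bound BODIPY-GDP is released from Rap1B; % of control where 0% means no effect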
# Summary of the method: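 Measured: fluorescence of BODIPY-GDP bound to Rap1B, which falls as exchange proceeds. Conditions include 50 uM competing GDP, 5 and 30 min reads, and a later cAMP challenge for antagonist detection.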
structure (smiles),measurement,setting,value
O=Nc1c(-c2c(O)[nH]c3cc(Br)ccc23)[nH]c2ccccc12,Potency,[1],1.32 µM (active)
same,Potency,[2],1.32 µM (active)
same,outcome,[3],inactive
Cc1ccc(NC(=O)c2ccc(CN3CCN(C)CC3)cc2)cc1Nc1nccc(-c2cccnc2)n1,Potency,[1],15 µM (active) and 20.6 µM (active) and 18.6 µM (active)
same,Potency,[2],13.3 µM (active) and 18.4 µM (active) and 16.6 µM (active)
same,outcome,[4],inactive
Cc1ccc(Nc2nccc(N(C)c3ccc4c(C)n(C)nc4c3)n2)cc1S(N)(=O)=O,Potency,[1],5.31 µM (active) and 1.83 µM (active) and 4.17 µM (active)
same,Potency,[2],9.44 µM (active) and 4.68 µM (active)
same,activity,[5],-4.72%
same,"activity change, negative = inhibition",[6],0%
same,activity,[7],-0.226%
same,activity,[8],-2.8%
C[C@H](Cc1ccc(O)c(O)c1)[C@@H](C)Cc1ccc(O)c(O)c1,Potency,[1],13.2 µM (active) and 7.31 µM (active)
same,Potency,[2],11.8 µM (active) and 7.31 µM (active)
same,activity,[5],10.2%
same,Potency,[6],30.6 µM (active)
same,activity,[7],-37.4%
same,activity,[8],-61.1%
same,outcome,[3],inactive
Clc1ccc(C(Cn2ccnc2)OCc2c(Cl)cccc2Cl)c(Cl)c1 (centres undefined),Potency,[1],21.1 µM (active) and 18.6 µM (active)
same,Potency,[2],21.1 µM (active) and 18.6 µM (active)
same,Potency,[9],inactive
same,outcome,[10],inactive
same,outcome,[11],inactive
same,Potency,[12],20.5 µM (active) and inactive
same,outcome,[13],inactive
same,activity,[5],-8.16%
same,"activity change, negative = inhibition",[6],-4.74%
same,activity,[7],-55.2%
same,activity,[8],-12.3%
O=C1NC(=O)C(c2ccccc2[N+](=O)[O-])=C1Nc1ccc(O)c(Cl)c1,Potency,[1],13.2 µM (active)
same,Potency,[2],18.6 µM (active)
same,outcome,[4],inactive
same,outcome,[3],inactive
